GALK inh – galactokinase (human) inhibition; P51570; Purified GALK, Kinase-Glo residual ATP luminescence; Potency, µM (doses to about 57.5 µM), usual class: inhibitors; 0.007% of 270,000 active; AID 1868
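Kinase-Glo Plus luminescence measured ATP left after a 1 h room-temperature reaction. The reaction used 5 nM GALK, 100 uM galactose and 35 uM ATP at pH 8.0 (20 mM HEPES, 5 mM MgCl2, 60 mM NaCl, 1 mM DTT, 0.01% BSA).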
aGlu spleen mod – inhibitors or activators of human alpha-glucosidase in spleen homogenate; P10253; human spleen homogenate, 4-MU-alpha-glucoside fluorescence; Potency, µM (highest dose often 79.9 µM), hits mostly inhibitors; 0.006% of 240,000 active; AID 2112
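Human spleen homogenate (1 ug) with 4-methylumbelliferyl-alpha-D-glucopyranoside (1 mM final) in 50 mM citrate/phosphate pH 5.0, 0.01% Tween-20; 40 min at 37 C. Stopped at pH 10; 4-MU fluorescence Ex 365/Em 440 nm; AC50 by Hill fit.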
GAA inh – inhibitors of human lysosomal alpha-glucosidase; P10253; purified human GAA, 4-MU-alpha-glucoside fluorescence; Potency, µM (top dose mostly 76.9 µM), hits mostly inhibitors; 0.005% of 200,000 active; AID 1466
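Compounds are titrated up to 77 uM against 4 nM human enzyme. Substrate 4-methylumbelliferyl-alpha-D-pyranoside (400 uM) reacts 20 min at room temperature in pH 5.0 buffer; liberated 4-methylumbelliferone is read at 440 nm.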
GAA glycogen – alters human alpha-glucosidase cleavage of glycogen; 0.38% of 300,000 active; AID 2100; recombinant GAA, glycogen substrate, Amplex Red glucose oxidase fluorescence; P10253; Potency, µM (top dose mostly 76.4 µM), hits mostly inhibitors;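 further: the screen sought inhibitors and activators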
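Recombinant human enzyme (4 nM); glycogen substrate; 37 C, 40 min, pH 5.0. Readout: coupled glucose oxidase/Amplex Red fluorescence.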
PKM2 act – PKM2 (human) enzyme activation; Potency, µM (highest dose often 57.5 µM), most hits filed as activators; AID 1631; purified PKM2, Kinase-Glo ATP luminescence, activation; response scale: 0% is enzyme alone, no compound; P14618; 0.34% of 260,000 active; further: nearly all actives have a fitted effect of over 55% in size
Target sequence (P14618 whole entry, looked up): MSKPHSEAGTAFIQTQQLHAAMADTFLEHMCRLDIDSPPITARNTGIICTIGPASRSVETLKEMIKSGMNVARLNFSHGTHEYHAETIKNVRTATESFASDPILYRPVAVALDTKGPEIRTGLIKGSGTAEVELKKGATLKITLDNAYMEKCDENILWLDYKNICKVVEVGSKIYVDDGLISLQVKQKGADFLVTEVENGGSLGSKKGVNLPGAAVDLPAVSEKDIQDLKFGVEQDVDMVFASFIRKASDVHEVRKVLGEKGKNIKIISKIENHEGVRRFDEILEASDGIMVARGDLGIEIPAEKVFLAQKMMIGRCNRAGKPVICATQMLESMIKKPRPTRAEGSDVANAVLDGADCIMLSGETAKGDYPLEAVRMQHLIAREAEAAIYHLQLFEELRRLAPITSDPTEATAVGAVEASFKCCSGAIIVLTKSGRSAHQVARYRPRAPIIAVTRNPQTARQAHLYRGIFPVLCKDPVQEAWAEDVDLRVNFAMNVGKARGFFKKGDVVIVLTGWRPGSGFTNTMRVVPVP
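hPK-M2, >95% pure; 0.1 mM ADP / 0.5 mM PEP final; imidazole pH7.2 buffer w/ 7 mM MgCl2, 50 mM KCl; 1 h RT; Kinase-Glo lum. Intermediate enzyme activity for dual inhibitor/activator qHTS.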
Of the large screens only hits and unclear results are named; the others gave an inactive call. This is a sample that favours compounds with a hit; in the whole collection about 0.63% have one here. The call rests on the fitted dose curve; in most records, active means well fitted curve in the direction sought with a large enough effect; inconclusive means small, poorly fitted or top-dose-only effect, or another doubt; inactive means no such curve, though single readings can be large; an effect the other way counts as inactive or inconclusive.

CC(C)NC(=O)NC(=O)CSc1ncc(C(F)(F)F)cc1Cl	PKM2 act 14µM
COCCCNC(=S)N/N=C/c1ccc(OC)cc1	none
CC(=O)Nc1sc(NC(=O)c2ccc(Cl)cc2)nc1-c1cccs1	none
O=C(CCSCc1cnn(-c2ccccc2)c1-n1cccc1)NCc1ccccc1F	none (no result: GALK inh, aGlu spleen mod, GAA inh, PKM2 act)
CCn1c(SCC(=O)N/N=C/C=C\c2ccco2)nc2ccccc21	PKM2 act inconclusive
CCOC(=O)c1c(C)n(-c2ccc(C)cc2)c2ccc(O)c(CN(C)C)c12	none
COc1ccc(-c2c(C#N)c(SCC(=O)Nc3ccccc3C)nc(C)c2C(=O)Nc2ccccc2)cc1OC	none (no result: GALK inh, aGlu spleen mod, GAA inh, PKM2 act)
COc1cc2c(cc1OC)CN(S(=O)(=O)c1ccc3c(c1)OCCO3)CC2	PKM2 act 8.91µM
COC(=O)c1c(C)sc(-c2c(-c3ccc4c(c3)OCCO4)[nH]c3[nH]c(=O)[nH]c(=O)c23)c1O	GAA glycogen 25.1µM (no result: GALK inh, aGlu spleen mod, GAA inh, PKM2 act)
COc1cccc(NC(=O)N(Cc2c[nH]c3ccccc23)C2CCCCCC2)c1	none (no result: GALK inh, aGlu spleen mod, GAA inh, PKM2 act)
COc1ccc(CCNC(=O)c2cc(=O)c3cc(C)c(C)cc3o2)cc1OC	none (no result: GALK inh, aGlu spleen mod, GAA inh, PKM2 act)
Oc1ccc(/C=N/NC(=S)NCC2CCCO2)cc1 (centres undefined)	GAA glycogen 32µM
Cc1ccc(S(=O)(=O)CC(=O)c2ccc([N+](=O)[O-])cc2)cc1	PKM2 act 22.4µM (no result: GAA inh)
COCCCNC(=S)N/N=C/c1ccc(O)cc1	GAA glycogen 32µM, PKM2 act inconclusive (no result: GALK inh)
O=c1c2sccc2nc(SCc2cc(=O)n3cc(Br)ccc3n2)n1Cc1ccccn1	PKM2 act 7.9µM
O=c1cc(CN2CCN(c3ccccc3O)CC2)nc2sccn12	GAA glycogen 7.9µM
Cc1noc(C)c1S(=O)(=O)N1CCCC(C(=O)Nc2ccc(C(C)C)cc2)C1 (centres undefined)	none (no result: GALK inh, aGlu spleen mod, GAA inh, PKM2 act)
CCOc1ccc(CNc2cccc(SC)c2)cc1	PKM2 act 14.1µM
O=C(O)c1ccccc1NC(=O)N1c2ccccc2Sc2ccccc21	GAA glycogen 18µM (no result: GALK inh, aGlu spleen mod, GAA inh, PKM2 act)
COc1ccc(N2CCN(C(=O)c3sc4nc5n(c(=O)c4c3C)CCC5)CC2)cc1	none (no result: GALK inh, aGlu spleen mod, GAA inh, PKM2 act)
Cc1ccc2oc(C(=O)N(C)Cc3ccon3)c(C)c2c1	none (no result: aGlu spleen mod, GAA inh, GAA glycogen, PKM2 act)
CC(=O)c1cnc2nc(C(F)(F)F)nn2c1C	none
Cc1ccccc1-c1nc(CS(=O)(=O)CC(=O)NCc2cccc(Cl)c2)c(C)o1	none (no result: GALK inh, aGlu spleen mod, GAA inh, PKM2 act)
CCc1ccccc1Nc1cc(C(=O)NC(C)c2ccccc2)c2ccccc2n1 (centres undefined)	none (no result: GALK inh, aGlu spleen mod, GAA inh, PKM2 act)
CCOc1ccc(OCC)c(NC(=O)CCC(=O)N2CCOc3ccccc32)c1	none (no result: GALK inh, aGlu spleen mod, GAA inh, PKM2 act)
CC1CCC/C(=C\Nc2ccc(O)cc2)C1=O (centres undefined)	GAA glycogen 14µM
O=C1/C(=C\c2ccc(O)c(O)c2)C(c2ccccc2)=NN1c1ccccc1	GALK inh inconclusive, GAA glycogen 3.98µM
Cc1ccc(S(=O)(=O)Nc2ccc(O)c3cccnc23)cc1	PKM2 act 10µM (no result: aGlu spleen mod, GAA inh)
CCCCN(C(=O)C1CCC(CNS(=O)(=O)c2cccc3nsnc23)CC1)c1ccccc1 (centres undefined)	none (no result: GALK inh, aGlu spleen mod, GAA inh, PKM2 act)
Cc1ccc(C)c(NC(=O)Cn2c(=O)n(Cc3ccco3)c(=O)c3oc4ccccc4c32)c1	none (no result: GALK inh, aGlu spleen mod, GAA inh, PKM2 act)
CCN(CC)S(=O)(=O)c1ccc(N2CCOCC2)c(NC(=O)c2cc(=O)[nH]c3ccccc23)c1	GAA inh inconclusive
CCN(CC)c1cccc(OC2=NS(=O)(=O)c3ccccc32)c1	GAA glycogen 28µM
COc1ccc(C2=NOC(C(=O)Nc3cc(C)on3)C2)cc1OC (centres undefined)	PKM2 act 3.5µM (no result: GALK inh, GAA inh)
CCc1ccccc1NC(=O)c1sc(-n2nc(C)c(Cc3ccccc3)c2C)nc1C	none (no result: GALK inh, aGlu spleen mod, GAA inh, PKM2 act)
O=C(/C=C/Nc1ccccc1O)c1ccco1	GAA glycogen 15.7µM (no result: GAA inh)
COc1ccc(S(=O)(=O)N2CCc3ccccc3C2)cc1OC	none
CC1CCCC(NC(=O)Nc2cccs2)C1C (centres undefined)	GAA glycogen 14µM
COc1cc(NC(=O)CN(C)S(=O)(=O)c2ccc3[nH]c4c(c3c2)CCCC4)cc(OC)c1OC	none (no result: GALK inh, aGlu spleen mod, GAA inh, PKM2 act)
Cc1occc1-c1nnc(SCCCC(=O)c2ccc(F)cc2)n1C	PKM2 act 25.1µM
